Values joined by “and” are separate entries in the source; they are usually repeats but may differ in a detail not shown here. Equal values may be shown once. Active and inactive are the calls of the source. The rule behind the calls is not given here.
Assay: growth inhibition, single agents and combos, LFS_MB_2R, cell-based, cisplatin combos, synergistic combos for chromothripsis tumors (AID 1671457);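 note: cells exposed to compound for four days before readout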
Details: LFS_MB_2R medulloblastoma cells, measured here: combination with cisplatin, at 5 µM, stronger effect = higher value

Compound	inhibition
Cc1c(N)nc(C(CC(N)=O)NCC(N)C(N)=O)nc1C(=O)NC(C(=O)NC(C)C(O)C(C)C(=O)NC(C(=O)NCCc1nc(-c2nc(C(=O)NCCC[S+](C)C)cs2)cs1)C(C)O)C(O[C@@H]1O[C@@H](CO)[C@@H](O)[C@H](O)[C@@H]1O[C@H]1O[C@H](CO)[C@@H](O)[C@H](OC(N)=O)[C@@H]1O)c1cnc[nH]1 (stereo not given in full)	-27.5% and -11.4%
O=c1[nH]c(=O)n(C2OC(CO)C(O)C2O)cc1F (stereo not given)	6.83%
O=P(O)(NCCCl)NCCCl	-26.8%
CC1(C)C(C(=O)Nc2ccc(S(=O)(=O)c3ccc(NC(=O)C4C(C)(C)C4(C)C)cc3)cc2)C1(C)C	-6.76%
CCC1(O)C(=O)OCc2c1cc1n(c2=O)Cc2cc3ccccc3nc2-1 (stereo not given)	76.3% and 69.2%
NC(Cc1ccc(N(CCCl)CCCl)cc1)C(=O)O (stereo not given)	-58.8%
COc1cc([C@@H]2c3cc4c(cc3[C@H](O)[C@H]3COC(=O)[C@H]23)OCO4)cc(OC)c1O	37.2% and 35.6%
COc1cc(C2c3cc4c(cc3C(O)C3COC(=O)C23)OCO4)cc(OC)c1OC (stereo not given)	47.1%

Assay: growth inhibition, MDA-MB-436, cell-based, BGB or cisplatin combos, synergistic combos for chromothripsis tumors (AID 1671458);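 note: cells exposed for 96 hours; 0% = vehicle DMSO and 100% = killing by high DMSO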
Details: MDA-MB-436 breast carcinoma growth inhibition, drug combinations; at 0.5 µM; stronger effect = higher value

Compound	inhibition
Cc1c(N)nc(C(CC(N)=O)NCC(N)C(N)=O)nc1C(=O)NC(C(=O)NC(C)C(O)C(C)C(=O)NC(C(=O)NCCc1nc(-c2nc(C(=O)NCCC[S+](C)C)cs2)cs1)C(C)O)C(O[C@@H]1O[C@@H](CO)[C@@H](O)[C@H](O)[C@@H]1O[C@H]1O[C@H](CO)[C@@H](O)[C@H](OC(N)=O)[C@@H]1O)c1cnc[nH]1 (stereo not given in full)	15.9% (inactive) and 17.6% (inactive)
O=c1[nH]c(=O)n(C2OC(CO)C(O)C2O)cc1F (stereo not given)	45.1% (inactive)
O=P(O)(NCCCl)NCCCl	-14.5% (inactive)
CC1(C)C(C(=O)Nc2ccc(S(=O)(=O)c3ccc(NC(=O)C4C(C)(C)C4(C)C)cc3)cc2)C1(C)C	-18.2% (inactive)
CCC1(O)C(=O)OCc2c1cc1n(c2=O)Cc2cc3ccccc3nc2-1 (stereo not given)	54.1% (inactive) and 72% (inactive)
NC(Cc1ccc(N(CCCl)CCCl)cc1)C(=O)O (stereo not given)	10.4% (inactive)
COc1cc([C@@H]2c3cc4c(cc3[C@H](O)[C@H]3COC(=O)[C@H]23)OCO4)cc(OC)c1O	56.1% (inactive) and 45.1% (inactive)
COc1cc(C2c3cc4c(cc3C(O)C3COC(=O)C23)OCO4)cc(OC)c1OC (stereo not given)	69.7% (inactive)

Same assay, conditions: MDA-MB-436 breast carcinoma growth inhibition, drug combinations; measured here: BGB combination; at 0.5 µM; stronger effect = higher value

Compound	inhibition
Cc1c(N)nc(C(CC(N)=O)NCC(N)C(N)=O)nc1C(=O)NC(C(=O)NC(C)C(O)C(C)C(=O)NC(C(=O)NCCc1nc(-c2nc(C(=O)NCCC[S+](C)C)cs2)cs1)C(C)O)C(O[C@@H]1O[C@@H](CO)[C@@H](O)[C@H](O)[C@@H]1O[C@H]1O[C@H](CO)[C@@H](O)[C@H](OC(N)=O)[C@@H]1O)c1cnc[nH]1 (stereo not given in full)	8.64% and 0.685%
O=c1[nH]c(=O)n(C2OC(CO)C(O)C2O)cc1F (stereo not given)	27.6%
O=P(O)(NCCCl)NCCCl	-12.5%
CC1(C)C(C(=O)Nc2ccc(S(=O)(=O)c3ccc(NC(=O)C4C(C)(C)C4(C)C)cc3)cc2)C1(C)C	-21%
CCC1(O)C(=O)OCc2c1cc1n(c2=O)Cc2cc3ccccc3nc2-1 (stereo not given)	51.4% and 63.7%
NC(Cc1ccc(N(CCCl)CCCl)cc1)C(=O)O (stereo not given)	2.27%
COc1cc([C@@H]2c3cc4c(cc3[C@H](O)[C@H]3COC(=O)[C@H]23)OCO4)cc(OC)c1O	36% and 23.1%
COc1cc(C2c3cc4c(cc3C(O)C3COC(=O)C23)OCO4)cc(OC)c1OC (stereo not given)	58.4%

Same assay, conditions: MDA-MB-436 breast carcinoma growth inhibition, drug combinations; measured here: BGB combination; at 5 µM; stronger effect = higher value

Compound	inhibition
Cc1c(N)nc(C(CC(N)=O)NCC(N)C(N)=O)nc1C(=O)NC(C(=O)NC(C)C(O)C(C)C(=O)NC(C(=O)NCCc1nc(-c2nc(C(=O)NCCC[S+](C)C)cs2)cs1)C(C)O)C(O[C@@H]1O[C@@H](CO)[C@@H](O)[C@H](O)[C@@H]1O[C@H]1O[C@H](CO)[C@@H](O)[C@H](OC(N)=O)[C@@H]1O)c1cnc[nH]1 (stereo not given in full)	29.8% and 10.1%
O=c1[nH]c(=O)n(C2OC(CO)C(O)C2O)cc1F (stereo not given)	83.1%
O=P(O)(NCCCl)NCCCl	-5.62%
CC1(C)C(C(=O)Nc2ccc(S(=O)(=O)c3ccc(NC(=O)C4C(C)(C)C4(C)C)cc3)cc2)C1(C)C	-4.44%
CCC1(O)C(=O)OCc2c1cc1n(c2=O)Cc2cc3ccccc3nc2-1 (stereo not given)	74.8% and 70.3%
NC(Cc1ccc(N(CCCl)CCCl)cc1)C(=O)O (stereo not given)	8.02%
COc1cc([C@@H]2c3cc4c(cc3[C@H](O)[C@H]3COC(=O)[C@H]23)OCO4)cc(OC)c1O	45.8% and 43.9%
COc1cc(C2c3cc4c(cc3C(O)C3COC(=O)C23)OCO4)cc(OC)c1OC (stereo not given)	53.6%

Same assay, conditions: MDA-MB-436 breast carcinoma growth inhibition, drug combinations; measured here: cisplatin combination; at 0.5 µM; stronger effect = higher value

Compound	inhibition
Cc1c(N)nc(C(CC(N)=O)NCC(N)C(N)=O)nc1C(=O)NC(C(=O)NC(C)C(O)C(C)C(=O)NC(C(=O)NCCc1nc(-c2nc(C(=O)NCCC[S+](C)C)cs2)cs1)C(C)O)C(O[C@@H]1O[C@@H](CO)[C@@H](O)[C@H](O)[C@@H]1O[C@H]1O[C@H](CO)[C@@H](O)[C@H](OC(N)=O)[C@@H]1O)c1cnc[nH]1 (stereo not given in full)	17.1% and 11.9%
O=c1[nH]c(=O)n(C2OC(CO)C(O)C2O)cc1F (stereo not given)	39.9%
O=P(O)(NCCCl)NCCCl	-16%
CC1(C)C(C(=O)Nc2ccc(S(=O)(=O)c3ccc(NC(=O)C4C(C)(C)C4(C)C)cc3)cc2)C1(C)C	-40.7%
CCC1(O)C(=O)OCc2c1cc1n(c2=O)Cc2cc3ccccc3nc2-1 (stereo not given)	45.3% and 73.5%
NC(Cc1ccc(N(CCCl)CCCl)cc1)C(=O)O (stereo not given)	6.39%
COc1cc([C@@H]2c3cc4c(cc3[C@H](O)[C@H]3COC(=O)[C@H]23)OCO4)cc(OC)c1O	63.1% and 44.6%
COc1cc(C2c3cc4c(cc3C(O)C3COC(=O)C23)OCO4)cc(OC)c1OC (stereo not given)	72.1%

Reference: PubChem BioAssay
